# From PubChem BioAssay (NCATS)
# Results filed as inconclusive are left out. A call without a number means that no potency is given here. The source made the active and inactive calls. Unless noted, the call rests on the fitted dose curve; in most records, active means well fitted curve in the direction sought with a large enough effect; inconclusive means small, poorly fitted or top-dose-only effect, or another doubt; inactive means no such curve, though single readings can be large; an effect the other way counts as inactive or inconclusive.
# Columns and labels:
# [1] = Confirmation and Secondary Assay for Modulators of Hemoglobin Beta Chain Splicing at IVS2 654 locus (AID 910); details: HeLa EGFP-654 splicing reporter, GFP fluorescence, 48 h; series mostly up to 46.1 µM;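 further: per-well total GFP intensity by laser scanning cytometry after 2-day treatment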
# Method in brief: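 HeLa cells stably carrying EGFP interrupted by mutant beta-globin IVS2-654 intron (CMV-driven) were treated with compound for 2 days at 37C; corrected splicing was scored as total peak GFP intensity per well (488 nm excitation, 500-520 nm emission).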
# [2] = Confirmation and Secondary Assay for Modulators of Hemoglobin Beta Chain Splicing at IVS2 705 locus (AID 930); details: HeLa EGFP-705 splicing reporter, GFP fluorescence, 48 h; series mostly up to 46.1 µM;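 further: HeLa cells stably expressing the EGFP-705 splicing reporter; GFP fluorescence per well restored by corrected splicing of the IVS2-705 intron in EGFP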
# Method in brief: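 HeLa IVS2-705 EGFP reporter cells, 500/well, compound 2 d at 37C; correct splicing yields fluorescent EGFP. Control: 500 nM antisense PNA. Read-out: total peak GFP intensity.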
# [3] = qHTS Assay for Lipid Storage Modulators (AID 1519; calls by dose curve); details: Drosophila S3 cells, BODIPY lipid droplet/cell ratio, laser cytometry, cells loaded with oleic acid; for activity change, negative = inhibition: at 57.5 µM (top of the series)
# Method in brief: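 Cells seeded at 5,000 per well were treated with compounds over a concentration series and loaded with oleic acid (400 uM, as added). Lipid droplet fluorescence (488 nm excitation, 500-530 nm channel) was read by laser-scanning cytometry and normalized to 20 uM Triacsin C.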
# [4] = target: Ubiquitin carboxyl-terminal hydrolase 1 (Homo sapiens) (UniProt O94782); assay: Inhibitors of USP1/UAF1: Pilot qHTS (AID 504865); details: purified USP1/UAF1, Ub-rhodamine cleavage fluorescence; series mostly up to 114 µM;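 further: rhodamine fluorescence freed from ubiquitin-rhodamine substrate followed over time; top concentration of the series differs between compounds; nearly all actives have a fitted effect of over 35% in size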
# Chain of Ubiquitin carboxyl-terminal hydrolase 1 (Homo sapiens) (O94782 whole entry, looked up): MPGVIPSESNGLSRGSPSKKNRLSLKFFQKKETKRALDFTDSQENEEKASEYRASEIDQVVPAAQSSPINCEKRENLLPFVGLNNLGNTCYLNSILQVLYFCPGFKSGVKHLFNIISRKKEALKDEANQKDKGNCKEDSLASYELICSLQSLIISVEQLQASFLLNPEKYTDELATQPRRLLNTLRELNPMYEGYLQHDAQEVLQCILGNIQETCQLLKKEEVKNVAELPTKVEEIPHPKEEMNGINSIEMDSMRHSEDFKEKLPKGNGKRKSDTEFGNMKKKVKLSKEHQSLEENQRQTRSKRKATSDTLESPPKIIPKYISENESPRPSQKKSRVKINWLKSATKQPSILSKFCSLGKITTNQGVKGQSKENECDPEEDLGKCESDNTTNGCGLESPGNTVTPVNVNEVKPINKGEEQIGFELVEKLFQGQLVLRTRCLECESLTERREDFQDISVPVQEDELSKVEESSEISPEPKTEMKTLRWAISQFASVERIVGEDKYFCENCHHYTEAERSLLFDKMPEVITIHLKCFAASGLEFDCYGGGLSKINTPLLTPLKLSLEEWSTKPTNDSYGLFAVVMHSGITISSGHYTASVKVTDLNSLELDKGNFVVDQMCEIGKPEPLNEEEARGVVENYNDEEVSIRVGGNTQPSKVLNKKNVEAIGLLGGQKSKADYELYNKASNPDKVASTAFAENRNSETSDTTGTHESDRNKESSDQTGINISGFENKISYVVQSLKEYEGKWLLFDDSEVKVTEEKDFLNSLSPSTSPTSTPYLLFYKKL
# Method in brief: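 In 50mM HEPES pH 7.8 containing 0.5mM EDTA, 1mM TCEP, 0.1 mg/ml BSA and 0.01% Tween-20, 1nM USP1/UAF1 is exposed to compound for 15 min, then Ub-Rho (150nM final) is added and fluorescence is read over time.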
# [5] = target: Mitogen-activated protein kinase 10 (Mus musculus) (UniProt Q61831); assay: JNK3 AlphaScreen Assay (AID 530; active means well fitted curve in either direction with a large enough effect, not every such curve was filed as active;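 further: kinase came from lysate of stimulated human HepG2 cells; signal reports phosphorylation of biotinylated GST-cJun 1-79 at Ser73 with 10 µM ATP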); details: JNK3 lysate, c-Jun phosphorylation; series mostly up to 25.6 µM
# Method in brief: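 Phosphorylation of biotinylated GST-cJun(1-79) at Ser73 is measured by AlphaScreen proximity luminescence. Enzyme is JNK3 in HepG2 lysates activated with interleukin-1beta and tumor necrosis factor alpha; ATP is 10 uM final.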
# [6] = target: 3',5'-cyclic-AMP phosphodiesterase 4B (Homo sapiens) (UniProt Q07343); assay: qHTS Assay for Inhibitors of PDE-IV (AID 607; active means well fitted activation curve with a large enough effect in the main read-out, with a control signal flat, not every such curve was filed as active); details: HEK293 ACTOne CNG channel cells, membrane potential fluorescence; series mostly up to 22.9 µM
# Chain of 3',5'-cyclic-AMP phosphodiesterase 4B (Homo sapiens) (Q07343 whole entry, looked up): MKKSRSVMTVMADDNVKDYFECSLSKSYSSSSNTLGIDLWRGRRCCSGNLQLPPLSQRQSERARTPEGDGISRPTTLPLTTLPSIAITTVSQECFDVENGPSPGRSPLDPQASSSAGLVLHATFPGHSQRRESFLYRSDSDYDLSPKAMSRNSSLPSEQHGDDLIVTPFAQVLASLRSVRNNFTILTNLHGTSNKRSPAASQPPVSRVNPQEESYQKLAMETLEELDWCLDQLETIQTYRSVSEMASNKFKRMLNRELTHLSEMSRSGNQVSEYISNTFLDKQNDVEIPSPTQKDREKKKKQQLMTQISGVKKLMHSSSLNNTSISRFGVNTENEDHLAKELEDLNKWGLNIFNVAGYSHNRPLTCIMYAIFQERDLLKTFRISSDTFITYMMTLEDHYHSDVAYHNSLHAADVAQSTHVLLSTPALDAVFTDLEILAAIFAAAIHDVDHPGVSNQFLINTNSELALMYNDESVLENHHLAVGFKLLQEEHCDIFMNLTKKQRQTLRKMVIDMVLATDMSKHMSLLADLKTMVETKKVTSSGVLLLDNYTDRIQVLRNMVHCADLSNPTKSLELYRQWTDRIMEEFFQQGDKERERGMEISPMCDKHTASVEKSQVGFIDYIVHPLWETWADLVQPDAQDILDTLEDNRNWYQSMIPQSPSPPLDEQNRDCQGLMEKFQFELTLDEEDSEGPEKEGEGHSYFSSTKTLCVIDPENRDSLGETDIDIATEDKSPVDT
# Method in brief: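 ACTOne HEK293 cells carry a modified cAMP-gated CNG channel and express endogenous PDE4; plated 1000 cells/well, compounds up to 22.9 uM final. Membrane-potential dye fluorescence (ex 535/em 590) was read; parental cells received 10 uM forskolin + 100 uM RO 20-1724.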
# [7] = target: Cytochrome P450 2C9 (Homo sapiens) (UniProt P11712); assay: qHTS Assay for Inhibitors and Substrates of Cytochrome P450 2C9 (AID 883); details: recombinant CYP2C9, luciferin-H luminescence, 60 min; series mostly up to 25.6 µM; further: nearly all actives have a fitted effect of over 60% in size
# Chain of Cytochrome P450 2C9 (Homo sapiens) (P11712 whole entry, looked up): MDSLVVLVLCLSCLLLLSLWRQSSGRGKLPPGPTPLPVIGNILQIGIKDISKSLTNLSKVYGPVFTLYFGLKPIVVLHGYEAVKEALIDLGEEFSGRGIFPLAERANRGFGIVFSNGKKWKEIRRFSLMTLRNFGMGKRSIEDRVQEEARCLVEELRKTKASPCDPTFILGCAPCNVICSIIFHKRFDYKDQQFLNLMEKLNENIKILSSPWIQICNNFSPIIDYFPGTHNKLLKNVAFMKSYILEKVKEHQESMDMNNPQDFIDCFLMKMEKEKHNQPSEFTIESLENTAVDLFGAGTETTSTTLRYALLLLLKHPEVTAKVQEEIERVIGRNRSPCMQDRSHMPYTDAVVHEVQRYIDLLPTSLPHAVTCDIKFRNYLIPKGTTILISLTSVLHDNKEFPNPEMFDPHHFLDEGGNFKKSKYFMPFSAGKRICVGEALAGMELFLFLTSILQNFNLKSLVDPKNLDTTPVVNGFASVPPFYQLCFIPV
# Method in brief: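 A luminogenic readout tracked human CYP2C9 (10nM) converting deoxyluciferin (100uM, at KM) in 25mM KPO4 during 60 min at 37C with regenerated NADPH. Values normalized to 57uM sulphaphenazole as complete inhibition.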
# [8] = target: Cytochrome P450 3A4 (Homo sapiens) (UniProt P08684); assay: qHTS Assay for Inhibitors and Substrates of Cytochrome P450 3A4 (AID 884); details: recombinant CYP3A4, Luciferin-PPXE luminescence; series mostly up to 57.1 µM; further: nearly all actives have a fitted effect of over 50% in size; further: potency means the concentration at half of the fitted maximal effect
# Chain of Cytochrome P450 3A4 (Homo sapiens) (P08684 whole entry, looked up): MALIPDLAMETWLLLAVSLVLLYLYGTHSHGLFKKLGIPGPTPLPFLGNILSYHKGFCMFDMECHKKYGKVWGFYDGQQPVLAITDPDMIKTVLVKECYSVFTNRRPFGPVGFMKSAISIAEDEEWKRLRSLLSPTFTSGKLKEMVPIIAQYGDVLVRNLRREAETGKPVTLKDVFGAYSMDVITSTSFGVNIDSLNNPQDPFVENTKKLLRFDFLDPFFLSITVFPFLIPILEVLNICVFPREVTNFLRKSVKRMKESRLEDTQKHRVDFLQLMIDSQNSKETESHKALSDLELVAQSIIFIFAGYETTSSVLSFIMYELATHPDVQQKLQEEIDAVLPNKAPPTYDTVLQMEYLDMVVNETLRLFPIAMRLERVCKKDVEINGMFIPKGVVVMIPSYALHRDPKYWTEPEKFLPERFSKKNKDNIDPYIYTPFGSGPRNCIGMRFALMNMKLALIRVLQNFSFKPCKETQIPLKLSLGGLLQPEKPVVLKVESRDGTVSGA
# Method in brief: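 Luminescent readout of luciferin produced by CYP3A4 (20 nM) dealkylation of Luciferin-PPXE, 25 uM (its KM). NADPH-driven reaction ran 60 min at RT after 10 min compound preincubation; data scaled to 57 uM ketoconazole as 100% inhibition.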
# [9] = target: Cytochrome P450 2D6 (Homo sapiens) (UniProt P10635); assay: qHTS Assay for Inhibitors and Substrates of Cytochrome P450 2D6 (AID 891); details: recombinant CYP2D6, luciferin-ME EGE luminescence; series mostly up to 57.1 µM;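 further: luciferin methyl ether substrate demethylated by CYP2D6 with NADPH regeneration; nearly all actives have a fitted effect of over 60% in size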
# Chain of Cytochrome P450 2D6 (Homo sapiens) (P10635 whole entry, looked up): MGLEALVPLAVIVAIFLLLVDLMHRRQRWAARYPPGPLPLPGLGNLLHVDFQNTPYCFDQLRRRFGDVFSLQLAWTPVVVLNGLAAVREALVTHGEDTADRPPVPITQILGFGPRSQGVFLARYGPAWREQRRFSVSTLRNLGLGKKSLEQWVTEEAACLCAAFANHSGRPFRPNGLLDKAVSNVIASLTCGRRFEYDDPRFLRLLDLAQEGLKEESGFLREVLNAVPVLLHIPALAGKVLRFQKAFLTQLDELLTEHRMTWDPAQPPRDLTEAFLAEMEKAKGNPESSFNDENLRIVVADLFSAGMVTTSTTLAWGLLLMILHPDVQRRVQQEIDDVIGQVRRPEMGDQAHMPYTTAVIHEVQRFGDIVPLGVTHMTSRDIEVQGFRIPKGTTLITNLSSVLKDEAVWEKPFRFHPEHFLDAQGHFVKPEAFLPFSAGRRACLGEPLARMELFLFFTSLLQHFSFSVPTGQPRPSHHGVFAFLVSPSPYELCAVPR
# Method in brief: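 Luminescent read-out of luciferin formed by 5 nM human CYP2D6 demethylating 30 uM Luciferin-ME EGE (Km level) over 60 min at room temperature after NADPH regeneration addition. Data normalized to full inhibition by 1.43 uM quinidine.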
# [10] = target: Cytochrome P450 2C19 (Homo sapiens) (UniProt P33261); assay: qHTS Assay for Inhibitors and Substrates of Cytochrome P450 2C19 (AID 899); details: recombinant CYP2C19, luciferin-H EGE luminescence; series mostly up to 57.1 µM; further: nearly all actives have a fitted effect of over 60% in size
# Chain of Cytochrome P450 2C19 (Homo sapiens) (P33261 whole entry, looked up): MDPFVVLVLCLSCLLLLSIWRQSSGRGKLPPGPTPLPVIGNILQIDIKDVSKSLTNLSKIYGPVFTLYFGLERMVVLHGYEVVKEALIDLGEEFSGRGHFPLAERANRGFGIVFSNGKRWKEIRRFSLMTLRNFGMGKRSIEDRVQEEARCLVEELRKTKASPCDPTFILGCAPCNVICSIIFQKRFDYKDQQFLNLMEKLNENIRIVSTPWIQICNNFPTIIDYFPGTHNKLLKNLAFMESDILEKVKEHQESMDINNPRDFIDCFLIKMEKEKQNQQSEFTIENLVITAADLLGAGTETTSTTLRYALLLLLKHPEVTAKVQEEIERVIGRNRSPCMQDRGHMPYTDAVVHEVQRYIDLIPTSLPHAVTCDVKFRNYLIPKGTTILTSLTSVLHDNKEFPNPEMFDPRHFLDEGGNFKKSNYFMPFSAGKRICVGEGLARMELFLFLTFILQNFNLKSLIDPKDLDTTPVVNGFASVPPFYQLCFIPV
# Method in brief: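 NADPH-dependent conversion of Luciferin-H EGE (10uM, at KM) by 5nM enzyme in 50mM KPO4, 60 min at 37C following 10 min compound preincubation. Stopped with luciferin detection buffer; luminescence read after 20 min.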
# [11] = target: DNA dC->dU-editing enzyme APOBEC-3G (Homo sapiens) (UniProt Q9HC16); assay: qHTS for inhibitors of Vif-A3G interactions: Validation (AID 588379); details: Vif-A3G protein interaction assay; series mostly up to 46.1 µM
# Chain of DNA dC->dU-editing enzyme APOBEC-3G (Homo sapiens) (Q9HC16 whole entry, looked up): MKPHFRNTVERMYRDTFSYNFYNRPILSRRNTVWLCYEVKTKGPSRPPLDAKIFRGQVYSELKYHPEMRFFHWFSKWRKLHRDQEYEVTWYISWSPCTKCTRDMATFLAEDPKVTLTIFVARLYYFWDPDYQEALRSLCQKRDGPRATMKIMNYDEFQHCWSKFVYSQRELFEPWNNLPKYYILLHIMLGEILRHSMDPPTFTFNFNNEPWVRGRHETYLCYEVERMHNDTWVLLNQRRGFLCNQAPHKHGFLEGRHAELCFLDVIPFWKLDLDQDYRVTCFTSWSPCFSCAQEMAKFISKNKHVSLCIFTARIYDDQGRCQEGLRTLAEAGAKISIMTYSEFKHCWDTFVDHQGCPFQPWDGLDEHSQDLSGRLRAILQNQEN
# Method in brief: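 Yellow fluorescence (Ex 488, Em 500-530) of Vif-coexpressing HeLa A3G-eYFP cells, scanned by Acumen cytometer, reports blocked A3G degradation. Cells plated at 700/well overnight at 37 deg C before compound addition, then a further overnight compound incubation at 37 deg C.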
# [12] = target: Cytochrome P450 3A4 (Homo sapiens) (UniProt P08684); assay: qHTS Assay for Activators of Cytochrome P450 3A4 (AID 885); details: recombinant CYP3A4, Luciferin-PPXE luminescence, 60 min; series mostly up to 57.1 µM; further: nearly all actives have a fitted effect of over 65% in size
# Method in brief: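 CYP3A4 activity: Luciferin-PPXE O-dealkylation, 25uM substrate, 200mM KPO4, RT throughout. Read-out is luciferase luminescence; higher values reflect activation.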
# [13] = measured here: cell count channel max response
# [14] = measured here: lipid channel max response
smiles,measurement,setting,value
CC(=O)NC(CCC(=O)O)C(=O)O (configuration not stated),Potency,[1],inactive
same,Potency,[2],inactive
same,"activity change, negative = inhibition",[3],11.4% (inactive)
same,max response,[3]; [13],14.5%
same,max response,[3]; [14],27.6%
same,Potency,[4],inactive
Nc1nc(Cl)c2ncn(C3OC(CO)C(O)C3O)c2n1 (configuration not stated),Potency,[1],inactive
same,Potency,[2],inactive
same,"activity change, negative = inhibition",[3],1.75% (inactive)
same,max response,[3]; [13],-10%
same,max response,[3]; [14],-7.18%
same,Potency,[4],inactive
CC(=O)OC1C[C@]2(C)C(C(C)=O)CCC2C2CCC3=CC(=O)CC[C@@]3(C)C12 (some centres not stated),Potency,[1],inactive
same,Potency,[2],inactive
same,"activity change, negative = inhibition",[3],9.05% (inactive)
same,max response,[3]; [13],25.2%
same,max response,[3]; [14],39.7%
same,Potency,[4],inactive
CC(C)CC(NC(=O)OCC1c2ccccc2-c2ccccc21)C(=O)O (configuration not stated),Potency,[1],inactive
same,Potency,[2],inactive
same,"activity change, negative = inhibition",[3],2.46% (inactive)
same,max response,[3]; [13],10.8%
same,max response,[3]; [14],14.5%
same,Potency,[4],inactive
COC(=O)C1C(O)CC[C@@H]2CN3CCc4c([nH]c5ccccc45)C3C[C@@H]12 (some centres not stated),Potency,[1],inactive
same,Potency,[2],inactive
same,"activity change, negative = inhibition",[3],4.48% (inactive)
same,max response,[3]; [13],19.7%
same,max response,[3]; [14],26.3%
same,Potency,[4],inactive
CC1(C)SC2C(NC(=O)COc3ccccc3)C(=O)N2C1C(=O)O (configuration not stated),Potency,[1],inactive
same,Potency,[2],inactive
same,"activity change, negative = inhibition",[3],3.45% (inactive)
same,max response,[3]; [13],17.3%
same,max response,[3]; [14],22.6%
same,Potency,[4],inactive
CC1CC[C@@]2(OC1)OC1CC3C4CC[C@@H]5CC(O)CC[C@@]5(C)C4CC[C@]3(C)C1C2C (some centres not stated),Potency,[1],inactive
same,Potency,[2],inactive
same,"activity change, negative = inhibition",[3],4.69% (inactive)
same,max response,[3]; [13],11.7%
same,max response,[3]; [14],17.1%
same,Potency,[4],inactive
O=S(=O)(O)c1cc(N=C=S)ccc1/C=C/c1ccc(N=C=S)cc1S(=O)(=O)O,Potency,[1],inactive
same,Potency,[2],inactive
same,"activity change, negative = inhibition",[3],9.64% (inactive)
same,max response,[3]; [13],-3.47%
same,max response,[3]; [14],10.3%
same,Potency,[4],inactive
CC(C)(C)NC[C@@H](O)COc1nsnc1N1CCOCC1,Potency,[1],inactive
same,Potency,[2],inactive
same,"activity change, negative = inhibition",[3],13.4% (inactive)
same,max response,[3]; [13],16.2%
same,max response,[3]; [14],36.5%
same,Potency,[4],inactive
CC1(C)C2(Cl)C(Cl)C(Cl)C(Cl)(C(Cl)Cl)C1(Cl)C2Cl (configuration not stated),Potency,[1],inactive
same,Potency,[2],inactive
same,"activity change, negative = inhibition",[3],3.3% (inactive)
same,max response,[3]; [13],3.76%
same,max response,[3]; [14],3.86%
same,Potency,[4],inactive
Cc1onc(-c2ccccc2Cl)c1C(=O)NC1C(=O)N2C1SC(C)(C)C2C(=O)O (configuration not stated),Potency,[1],inactive
same,Potency,[2],inactive
same,"activity change, negative = inhibition",[3],9.93% (inactive)
same,max response,[3]; [13],11.3%
same,max response,[3]; [14],24.6%
same,Potency,[4],inactive
CCOC(=O)C(CCc1ccccc1)NC(C)C(=O)N1C(C(=O)O)CC2CCCC21 (configuration not stated),Potency,[1],inactive
same,Potency,[2],inactive
same,"activity change, negative = inhibition",[3],8.81% (inactive)
same,max response,[3]; [13],13.5%
same,max response,[3]; [14],25.8%
same,Potency,[4],inactive
CC(C)C(N)C(=O)NC(Cc1c[nH]c2ccccc12)C(=O)O (configuration not stated),Potency,[1],inactive
same,Potency,[2],inactive
same,"activity change, negative = inhibition",[3],7.82% (inactive)
same,max response,[3]; [13],15.4%
same,max response,[3]; [14],28.4%
same,Potency,[4],inactive
CC(CCC(=O)O)C1CCC2C3CC[C@H]4CC(O)CC[C@@]4(C)C3CC(O)[C@]12C (some centres not stated),Potency,[1],inactive
same,Potency,[2],inactive
same,"activity change, negative = inhibition",[3],8.52% (inactive)
same,max response,[3]; [13],-1.9%
same,max response,[3]; [14],10.5%
same,Potency,[4],inactive
NCC1O[C@@H](OC2C(N)C[C@H](N)[C@@H](O[C@H]3OC(CO)C(O)C(N)C3O)C2O)C(O)C(O)C1O (some centres not stated),Potency,[1],inactive
same,Potency,[2],inactive
same,"activity change, negative = inhibition",[3],12.1% (inactive)
same,max response,[3]; [13],13.1%
same,max response,[3]; [14],29.6%
same,Potency,[4],inactive
CC(CCC(=O)O)C1CCC2C3C(O)C[C@@H]4CC(O)CC[C@@]4(C)C3CC(O)[C@]12C (some centres not stated),Potency,[1],inactive
same,Potency,[2],inactive
same,"activity change, negative = inhibition",[3],4.41% (inactive)
same,max response,[3]; [13],-4.16%
same,max response,[3]; [14],0.136%
same,Potency,[4],inactive
NCC1O[C@@H](OC2C(N)CC(N)C(O)C2O[C@@H]2OC(CO)C(O)C2O)C(N)C(O)C1O (some centres not stated),Potency,[1],inactive
same,Potency,[2],inactive
same,"activity change, negative = inhibition",[3],6.74% (inactive)
same,max response,[3]; [13],5.17%
same,max response,[3]; [14],12.7%
same,Potency,[4],inactive
NCCC(=O)N[C@@H](Cc1cnc[nH]1)C(=O)O,Potency,[5],inactive
same,outcome,[6],inactive
same,Potency,[7],inactive
same,Potency,[8],inactive
same,Potency,[9],inactive
same,Potency,[10],inactive
same,"activity change, negative = inhibition",[3],-2.81% (inactive)
same,max response,[3]; [13],-6.32%
same,max response,[3]; [14],-9.96%
same,outcome,[11],inactive
CC(C)C(C)/C=C/C(C)C1CCC2C3=CCC4CC(=O)CC[C@@]4(C)C3CC[C@]21C (some centres not stated),Potency,[1],inactive
same,Potency,[2],inactive
same,"activity change, negative = inhibition",[3],5.02% (inactive)
same,max response,[3]; [13],-0.92%
same,max response,[3]; [14],5.16%
same,Potency,[4],inactive
COC(=O)CC1C(C)(C)C(O)C2CC3=C4CC(O)OC(c5ccoc5)[C@]4(C)CCC3[C@@]1(C)C2=O (some centres not stated),Potency,[8],3160 nM (active)
same,Potency,[12],inactive
same,Potency,[1],inactive
same,Potency,[2],inactive
same,"activity change, negative = inhibition",[3],-6.39% (inactive)
same,max response,[3]; [13],8.85%
same,max response,[3]; [14],5.28%
O=C(/C=C/c1ccc(O)cc1)c1ccccc1O,Potency,[8],1580 nM (active)
same,Potency,[12],inactive
same,Potency,[1],inactive
same,Potency,[2],inactive
same,"activity change, negative = inhibition",[3],-18.4% (inactive)
same,max response,[3]; [13],5.42%
same,max response,[3]; [14],-11.8%
O=c1c2ccccc2oc2cc(O)c(C3COCC(CO)C(O)C(O)C3O)c(O)c12 (configuration not stated),Potency,[8],inactive
same,"activity change, negative = inhibition",[3],16.5% (inactive)
same,max response,[3]; [13],22.8%
same,max response,[3]; [14],36.9%
CCOC(=O)OC(C)OC(=O)C1N2C(=O)C(NC(=O)C(N)c3ccccc3)C2SC1(C)C (configuration not stated),Potency,[1],inactive
same,Potency,[2],inactive
same,"activity change, negative = inhibition",[3],6.11% (inactive)
same,max response,[3]; [13],21.6%
same,max response,[3]; [14],29.1%
same,Potency,[4],inactive
